Assay outcomes deposited in PubChem BioAssay by several laboratories.
Compounds with a hit are over-represented: about 2.7% of the library has one in this group of screens.
eIF4E-4G inh = blocks eIF4E binding to eIF4G; TR-FRET eIF4E-eIF4GI(517-606) binding, 2 h; inhibition, % at 21.7 µM; actives 0.37% (n = 220,000);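 active means inhibition above about 30%, limit read from the data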;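 further: 0% = full FRET control wells and 100% = background wells lacking eIF4GI fragment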
Bim-Mcl-1 = disrupts Bim peptide binding to human Mcl-1; Q07820; Bead-based flow cytometry, Bim peptide-Mcl-1 binding; inhibition, % at 10 µM; actives 0.1% (n = 190,000); AID 1009; in the data active means inhibition above about 40%;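 further: 0% = no compound tracer wells and 100% = peptide blocker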
Pf gamet viab = inhibitors of late stage P. falciparum gametocyte viability; P. falciparum stage V gametocytes, ATP luminescence, 24 h; actives 0.065% (n = 150,000); inhibition, % at 10.9 µM;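 active means inhibition above the mean plus 3 SD of compounds within the control limits, set per campaign, cut at about 38% in these data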;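 further: 0% = DMSO wells and 100% = medium only without gametocytes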
14-3-3 Bad inh = disrupts binding of bovine 14-3-3 zeta to phospho-Bad peptide; TR-FRET 14-3-3zeta/Dy647-pBad peptide displacement, 1 h; actives 0.71% (n = 220,000); AID 781; inhibition, % at 21.7 µM; P63103;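 active means inhibition above about 70%, limit read from the data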;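 further: 0% = full 14-3-3 plus peptide FRET controls and 100% = background without 14-3-3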
Target sequence (P63103 whole entry, looked up): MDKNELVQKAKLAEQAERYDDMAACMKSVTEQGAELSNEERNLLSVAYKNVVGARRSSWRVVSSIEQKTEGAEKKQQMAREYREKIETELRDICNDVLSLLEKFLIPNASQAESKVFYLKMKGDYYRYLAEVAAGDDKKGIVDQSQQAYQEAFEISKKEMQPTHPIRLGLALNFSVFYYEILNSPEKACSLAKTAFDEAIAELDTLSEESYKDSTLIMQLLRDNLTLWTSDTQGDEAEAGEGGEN
Mcl1 Noxa PPI = disrupts binding of human Mcl-1 to Noxa peptide | actives 1.5% (n = 220,000) | TR-FRET Mcl-1/Noxa peptide binding, 2 h | Q07820 | inhibition, % at 21.7 µM | AID 1022;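 active means compounds that cut the protein-peptide binding signal by more than 50% relative to plate controls in a single-dose test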;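 further: His-tagged Mcl-1 with rhodamine Noxa BH3 peptide and terbium anti-His antibody; 0% = Mcl-1 plus Noxa peptide wells and 100% = peptide-only wells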
Mcl1-Bid inh = disrupts binding of human Mcl-1 to Bid peptide | Q07820 | TR-FRET Mcl-1/Bid-Dy647 peptide binding, 1536-well | inhibition, % at 21.7 µM | actives 0.97% (n = 220,000) | AID 1021;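 active means compounds that cut the binding signal by more than half at the single screening dose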;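 further: His-tagged Mcl-1 with europium anti-His antibody binding Bid BH3 peptide; 0% = Mcl-1 plus peptide wells and 100% = peptide-only wells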
* = called active by the depositor; x = no result given; [ ] = another dose, or the depositor's remark.

SMILES | eIF4E-4G inh | Bim-Mcl-1 | Pf gamet viab | 14-3-3 Bad inh | Mcl1 Noxa PPI | Mcl1-Bid inh
CC1(C)CC(=O)C(C(=O)C2CCN(S(=O)(=O)c3ccccc3)CC2)C(=O)C1 | 1 | -5 | -3 | 71* | 8 | -7
COc1ccc(NC(=O)CN2C(=O)C(C)Oc3ccccc32)cc1 (configuration not stated) | 4 | 0 | x | -4 | -2 | 1
O=C(/C=C1\NC2(CCCC2)Cc2ccccc21)C(=O)N/N=C/c1ccc(O)c(O)c1 | 7 | 0 | -3 | 5 | 89* | -58
Cc1nonc1CN(C)C(=O)CC1C(=O)NCCN1Cc1cccc(C(F)(F)F)c1 (configuration not stated) | -2 | 0 | 5 | -4 | 5 | -51
C/C(=N\N1CCN(c2ccc(Cl)cc2)CC1)c1cccs1 | 1 | -5 | x | -4 | 9 | -2
C=CCNC(=S)NCCCCC1NC(=S)N(CC=C)C1=O (configuration not stated) | -5 | 1 | -4 | -2 | 21 | -11
CCC(C(=O)NC1CCCC1)N(C(=O)Cn1nnc(-c2ccc(C)o2)n1)c1cnc2ccccc2c1 (configuration not stated) | 6 | -1 | -1 | 78* | 19 | -37
CC(C)Cc1cc(CN2CCC(CO)(Cc3cccc(C(F)(F)F)c3)CC2)[nH]n1 | 0 | -3 | 5 | -8 | 16 | 9
O=c1c(CN2CCN(Cc3ccccc3)CC2)coc2ccc(Cl)cc12 | 4 | -2 | x | 72* | 15 | 93*
CCn1c(-c2cc(C3CC3)nc3ccccc23)n[nH]c1=S | 2 | -5 | 21 | 32 | 55* | -11
Cc1ccc(N=Nc2c(C)[nH]n(C(N)=S)c2=O)cc1C | 0 | -1 | -28 | -6 | -1 | -57
Cc1cnc(CNC(=O)c2ccc(OC3CCN(C(=O)C4CC4)CC3)cc2)cn1 | -1 | -1 | -1 | -5 | 7 | -20
Cc1cccc(C(=O)n2cnnc2N)c1 | 1 | -4 | -1 | -12 | 9 | -19
CCOC(=O)C(=O)N1CCC(C(=O)OC)CC1 | 0 | 2 | -5 | -10 | -2 | -33
CCC(Oc1ccccc1)C(=O)NCc1ccc(S(N)(=O)=O)cc1 (configuration not stated) | 14 | 0 | 61* | 10 | 10 | -19
CCc1c(C(=O)Nc2cc(C)ccc2OC)[nH]c(C)c1C(C)=O | -16 | 2 | x | -5 | 6 | 96*
Cc1c(O)c2ccccc2n(-c2ccccc2)c1=O | x | x | 20 | x | x | x
Cc1ccc(NC(=O)c2ccc3c(c2)S(=O)(=O)c2ccccc2C3=O)cc1S(=O)(=O)N1CCOCC1 | -5 | x | -20 | 10 | 12 | -55
COc1ccccc1Oc1c(C)oc2c(CN3CCOCC3)c(O)ccc2c1=O | 6 | x | -18 | -5 | -7 | -15
CC(C)c1nnc(NC(=O)Cc2cccs2)s1 | 2 | -1 | x | 9 | 7 | 28
O=C(c1ccc(OC2CCN(Cc3ccccn3)CC2)cc1)N1CCCC(O)C1 (configuration not stated) | -1 | -1 | -3 | -7 | 9 | -58
NC(=S)n1[nH]c(-c2ccc([N+](=O)[O-])cc2)c(N=Nc2cccc([N+](=O)[O-])c2)c1=O | 13 | 1 | -5 | 91* | 85* | 82*
CC[N+]1=CN(c2ccccc2)C(C)=CC1(C)C | 2 | 2 | -10 | 82*[fluorescence artefact?] | 8 | -69
N=C1CCC(=N)c2c1c(O)c1ccccc1c2O | 16 | x | x | 46 | 76* | -15
CCOc1ccc(-c2nc(N)ncc2-c2ccccc2)c(O)c1 | -7 | -2 | x | 14 | 26 | 51*
SMILES | eIF4E-4G inh | Bim-Mcl-1 | Pf gamet viab | 14-3-3 Bad inh | Mcl1 Noxa PPI | Mcl1-Bid inh
CCOC(=O)c1sc2nccc(N(C)C)c2c1N=CNOCc1c(F)cccc1Cl | 5 | -1 | -30 | 5 | -13 | -39
CC(C)NC(=O)C(OC(=O)c1ccccc1)C(OC(=O)c1ccccc1)C(=O)O (configuration not stated) | 0 | -4 | x | 70* | 2 | 15
Cc1c(NC(=O)c2ccc(S(=O)(=O)N3CCOCC3)cc2)c(=O)n(-c2ccccc2)n1C | 4 | x | -13 | 0 | -37 | -11
[S-]c1nnc(-c2ccc(Br)cc2)n1-c1ccccc1.[Zn+2] | x | x | 13 | x | x | x
OC(Cn1ccnc1)c1ccc(Cl)cc1Cl (configuration not stated) | -2 | -4 | x | -1 | 18 | 6
Cc1cccc(-n2c(N)c(C(=O)NCCN3CCOCC3)c3nc4ccccc4nc32)c1 | -2 | -2 | x | 71* | 23 | 8
